According to PubChem BioAssay (NCI):
About 83,000 compounds went through this panel and 20% of them were active in at least one assay; those are over-represented in the sample as a whole.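 The test compound was applied at a single concentration to cells in 96-well plates for 48 hours, and percent growth was recorded.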 Calls of active or inactive are those of the source.

System: COLO 205 colon
Assay: NCI-60 one-dose screen, 48 h (100 = growth as untreated, 0 = no growth, -100 = all killed)
Conditions: 10 µM unless noted
Experimental: Cells are grown in 96 well plates and exposed to the test compound for 48 hours. Compounds are tested at a single concentration, which is 10^-5 M for most compounds. The reported endpoint is percent growth (GI% or GIPRCNT), where numbers from 0 - 100% represent growth inhibition, and numbers from -100% - 0 represent cell death. For example, a value of 40 represents 60% growth inhibition. A value of 0 means no net growth occurred over the course of the experiment. A value of -40 indicates 40% of cells at the beginning of the experiment died by the end of the experiment. A value of -100 means all cells are dead at the end of the experiment.
NCI-60 Human Tumor Cell Lines Screen was performed using the standard one-dose NCI protocol, which is described in more detail at https://dtp.cancer.gov/discovery_development/nci-60/default.htm.
Compounds with GIPRCNT values below 10 were considered active. Activity score was based on GIPRCNT using the following formula: […]
Score is 0 for GIPRCNT values of 100 or above, 50 for GIPRCNT values of 0, and 100 for GIPRCNT values of -100.

Structure (SMILES) | growth
Cc1nc(-c2cc3ccccc3oc2=O)ccc1C(=O)/C=C/c1ccc(Cl)c(Cl)c1 | 113% (inactive)
CN(C)S(=O)(=O)c1oc(-c2ccccc2)nc1C#N | 75.9% (inactive)
N#Cc1nc(-c2ccccc2)oc1S(=O)(=O)N1CCCCC1 | 44.1% (inactive)
O=C(Nc1nc2ccc(O)cc2s1)c1cccc(C(F)(F)F)c1 | 107% (inactive)
C#Cc1nc(C2=C(C)C(OC(=O)CCC(=O)O)CC2)cs1 (stereo not given) | 122% (inactive)
CN1CCN(Cc2ccc(NC(=O)c3cncc(C#Cc4cnc5[nH]ncc5c4)c3)cc2C(F)(F)F)CC1 | 21.1% (inactive)
Clc1ccc(Cc2nnc3sc(-c4cccnc4)nn23)cc1 | 115% (inactive)
N=C1CC(=O)NN1C(=O)CSc1nc2sc3c(c2c(=O)n1-c1ccc(Cl)cc1)CCCC3 | 123% (inactive)
Cc1cc2nc3c4cc(Cl)ccc4n(CC(=S)NCCN(C)C)c3nc2cc1C | -39% (active)
Cc1sc2c(c1C)c(=O)nc1c(-c3nc(-c4ccc(F)cc4)no3)n[nH]n12 | 119% (inactive)
CN(C)CCCOc1c2ccc(Cl)cc2nc2c1oc1ccccc12 | -59.3% (active)
C=CCSc1ccc2c(c1)C(N1CCNCC1)=Nc1ccccc1O2 | 7.69% [8.25 µM] (active)
COc1cc(/C=C/C(=O)c2cc(OC)c(OC)c(OC)c2)ccc1Oc1nc(NCCO)nc(N2CCOCC2)n1 | 3.69% (active)
CC(O)C(NC(=O)C1CCCN1C(=O)CNC(=O)C1CC(=O)NCC(=O)NC(Cc2c[nH]c3ccccc23)C(=O)NC(Cc2ccc(O)cc2)C(=O)NCC(=O)NC(CO)C(=O)NC(CCC(N)=O)C(=O)NC(Cc2c[nH]c3ccccc23)C(=O)N1)C(=O)NCC(=O)NC(CCC(N)=O)C(=O)NC(CCCNC(=N)N)C(=O)NC(CC(=O)O)C(=O)O (stereo not given) | 109% (inactive)
OC1CCN(CCCOc2c3ccccc3nc3c2oc2ccc(Cl)cc23)CC1 | -13.1% (active)
O=C(NNc1nc2cc(F)ccc2n2c(CN3CC4(COC4)C3)ccc12)c1cnccn1 | 20.2% (inactive)
O=C(CSc1nc2sc3c(c2c(=O)n1-c1ccc(Cl)cc1)CCCC3)NNC(=O)Nc1ccc(Cl)c(C(F)(F)F)c1 | 53.4% (inactive)
C#C[C@]1(O)CC[C@H]2[C@@H]3CC=C4c5sc(Nc6ccc(Cl)cn6)nc5CC[C@]4(C)[C@H]3CC[C@@]21C | 88.8% (inactive)
Nc1ncc(-c2ccc3ncnc(N4CCc5cc(F)c(Cl)cc54)c3c2)cc1CO | -21.9% (active)
N#Cc1c(-c2ccc(Cl)cc2)nc(SCc2ccc([N+](=O)[O-])cc2)nc1N1CCNCC1 | -82% (active)

Structure (SMILES) | growth
COc1cc(/C=C/C(=O)c2ccc(C(F)(F)F)cc2)ccc1Oc1nc(NCCO)nc(N2CCOCC2)n1 | 108% (inactive)
[Cl][Ru].c1ccc(-c2cccc(-c3ccccn3)n2)nc1.c1ccc(-c2ccnc3c2ccc2c(-c4ccccc4)ccnc23)cc1 | -60% (active)
Cc1ccc(/C=C/c2nn3c(-c4ccco4)nnc3s2)cc1C | 126% (inactive)
Clc1ccc2c(NCCCn3ccnc3)c3oc4ccccc4c3nc2c1 | 31.8% (inactive)
O=C(N/N=C/c1ccc(Br)s1)c1[nH]c2ccc(Br)cc2c1-c1ccccc1 | -44.3% (active)
Cc1cccc(/C=C/c2nn3c(-c4ccco4)nnc3s2)c1 | 107% (inactive)
O=C(N/N=C/c1ccc([N+](=O)[O-])o1)c1[nH]c2ccc(Br)cc2c1-c1ccccc1 | 5.51% (active)
N#Cc1nc(-c2ccccc2)oc1N1CC[C@@H](CO)C1 | 106% (inactive)
NC(=O)c1cc(-c2ccc3ncnc(N4CCc5cc(F)c(Cl)cc54)c3c2)cnc1N | 54.8% (inactive)
Cn1cc(-c2cc(N)n3nc(-c4cn(C)c5ccc(F)cc45)cc3n2)c2cc(F)ccc21 | 115% (inactive)
OC1CCc2c(-c3ccc4ncnc(N5CCc6cc(F)c(Cl)cc65)c4c3)cncc21 (stereo not given) | 82.3% (inactive)
N#Cc1ccc(/C=N/NC(=O)c2[nH]c3ccc(Br)cc3c2-c2ccccc2)s1 | -13.3% (active)
N#Cc1ccc(C(=O)CSc2nc(Nc3ccc(S(N)(=O)=O)cc3)c3ccccc3n2)cc1 | 117% (inactive)
O=C(CSc1nccc(=O)[nH]1)Nc1ccc(-c2nc3ccccc3[nH]2)cc1 | 113% (inactive)
COc1ccc(/C=N/Nc2ccnc3cc(Cl)ccc23)cc1Cl | -82.7% (active)
N#Cc1nc(-c2ccccc2)oc1S(N)(=O)=O | 96.7% (inactive)
Nc1nc(N)c2c(n1)NC(c1ccc(F)cc1)CC(c1ccc(Nc3nc(NCCO)nc(Nc4ccc(Cl)cc4)n3)cc1)=N2 (stereo not given) | 28.4% (inactive)
CCN1CCN(S(=O)(=O)c2oc(-c3ccc(Cl)cc3)nc2C#N)CC1 | 65.5% (inactive)
Cc1ccc(C(=O)Nc2cccc(C(F)(F)F)c2)cc1Nc1nc(-c2cnccn2)nc2c1cnn2C | 20.4% (inactive)
CCOc1ccc2nc(NC(=O)c3ccc(C(F)(F)F)cc3)sc2c1 | 117% (inactive)
